# According to PubChem BioAssay (NCATS):
# Records with an inconclusive call do not appear. Entries that show only a call come without a potency. The source made the active and inactive calls. Unless noted, calls follow the shape of the dose curve; as a rule, active = well fitted inhibition curve with a large enough effect; inconclusive = small, poorly fitted or top-dose-only effect; inactive = no such curve, though single readings can be large or run the other way.
# Columns and labels:
# [1] = qHTS assay to identify small molecules that stimulate interleukin-8 (IL-8) secretion (AID 651758; active = well fitted activation curve with a large enough effect in the signal ratio; the % refers to the signal ratio)
# Method in brief: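 Secreted IL-8 measured homogeneously by TR-FRET (two labelled anti-IL-8 antibodies, 1-3 h at room temperature) after a 16 h, 37 C compound treatment of THP-1 cells at 2000 cells/well.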
# [2] = qHTS profiling of the MIPE4 collection as inhibitors of Plasmodium falciparum (DD2) proliferation (Rep 2) (AID 743346; call rule not given here); conditions: P. falciparum Dd2 in erythrocytes, SYBR Green DNA, 72 h; at 28.5 µM (top of the series) unless noted
# Method in brief: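 Parasite DNA was quantified by SYBR Green I fluorescence (ex 485, em 535 nm) after overnight lysis in saponin/Triton buffer at room temperature. Cultures at 0.3% parasitemia and 2.5% hematocrit were first exposed to compound for 72 h at 37 C; signals were normalised to artemisinin (0.29 uM) and vehicle wells.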
# [3] = S16 Schwann cell PMP22 intronic element beta-lactamase assay (AID 624044; calls by dose curve; also: potency is read from the fitted curve at half-maximal effect; nearly all actives have a fitted effect of over 15% in size)
# Method in brief: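 Beta-lactamase reporter under a PMP22 intronic regulatory element in stable S16 rat Schwann cells; 24 h compound exposure. 460 nm blue signal normalized between DMSO (0%) and potassium clavulanate, with 535 nm FRET tracking viability; curves classed by r2 and response.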
# [4] = Counterscreen qHTS for small molecule stabilizers of the endoplasmic reticulum resident proteome: GLuc-NoTag assay (AID 1508627)
# Method in brief: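 Counterscreen line: SH-SY5Y-GLuc-NoTag cells, treated with compound 19 hr before a 4 hr, 100 nM thapsigargin calcium depletion. Secreted Gaussia luciferase in the medium was measured by luminescence after coelenterazine was added (0.07x final), with cells unlysed.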
# [5] = Confirmatory qHTS for small molecule stabilizers of the endoplasmic reticulum resident proteome: Secreted ER Calcium Modulated Protein (SERCaMP) assay (AID 1508628); also: nearly all actives have a fitted effect of over 40% in size
# Method in brief: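 Reporter secretion upon ER calcium depletion (100 nM thapsigargin, 4 h, 37C) is measured as medium luminescence with coelenterazine, after 16 h compound pretreatment of SH-SY5Y-GLuc-SERCaMP cells; primary at three concentrations up to 38.3 uM, follow-up at 11 (up to 76.6 uM).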
structure (smiles),measurement,setting,value
CC(=O)[C@H]1CC[C@H]2[C@@H]3CCC4=CC(=O)CC[C@]4(C)[C@H]3CC[C@]12C,Potency,[1],inactive
same,"parasite growth, % of control (lower = inhibition)",[2],30.4%
COC(=O)C[C@](O)(CCCC(C)(C)O)C(=O)O[C@@H]1C(OC)=C[C@]23CCCN2CCc2cc4c(cc2[C@H]13)OCO4,Potency,[3],89.1 nM (active)
OC[C@@H]1[C@@H](O)[C@H](O)[C@H]2[C@@H](O)CCN21,Potency,[4],inactive
same,Potency,[5],inactive
